In the library only some 9.4% were active in any assay of this set; here they are far more common.
HTT ATP protect: protects HTT-Q103 PC12 cells, measured by ATP; AID 1471; actives 0.14% (n = 230,000); Potency, µM (top dose mostly 56.4 µM), for the others: cytoprotection (ATP increase), usual class: activators; PC12 HTT-Q103 induced, cytoprotection, ATP luminescence, 40 h; note: potency is the fitted concentration of half-maximal effect; % of control where 0% means no effect; nearly all actives have a fitted effect of over 45% in size
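Huntington model: PC12 line, ecdysone-inducible HTTQ103 exon1–GFP, tebufenozide 100 nM. Test articles in a dose series. Endpoint luminescence from cellular ATP.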
HTT aggregate: reduces HttQ103-GFP aggregates in PC12 cells | PC12 HttQ103-GFP aggregates, Acumen cytometry, 40 h | Potency, µM (doses to about 46.1 µM), for inactives: top-dose activity change, negative = inhibition, most hits filed as inhibitors | actives 1.1% (n = 220,000); note: potency is the fitted concentration of half-maximal effect; % is set by controls: 0 for no effect and ±100 for the full control effect; nearly all actives have a fitted effect of over 60% in size
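Read-out: GFP aggregate count by laser scanning cytometer (488 nm excitation, 500-530 nm emission, 1–25 µm objects >6 SD above background). Cells: PC12, inducible HTTex1-Q103-GFP, 100 nM tebufenozide; compounds titrated.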
ALDH1A1 block: ALDH1A1 (human) enzyme inhibition; Purified ALDH1A1, NADH fluorescence, propionaldehyde substrate; Potency, µM (series often up to 75.3 µM), for the others: at the highest dose activity, negative = inhibition, most hits filed as inhibitors; actives 7.3% (n = 220,000); AID 1030; active = well fitted inhibition curve with a large enough effect, not every such curve was filed as active; inconclusive = small, poorly fitted or top-dose-only effect, or another doubt; inactive = no such curve, though single readings can be large or run the other way;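 note: potency is the fitted concentration of half-maximal effect; plate controls were no enzyme wells and a reference inhibitor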
Target sequence (P00352 whole entry, looked up): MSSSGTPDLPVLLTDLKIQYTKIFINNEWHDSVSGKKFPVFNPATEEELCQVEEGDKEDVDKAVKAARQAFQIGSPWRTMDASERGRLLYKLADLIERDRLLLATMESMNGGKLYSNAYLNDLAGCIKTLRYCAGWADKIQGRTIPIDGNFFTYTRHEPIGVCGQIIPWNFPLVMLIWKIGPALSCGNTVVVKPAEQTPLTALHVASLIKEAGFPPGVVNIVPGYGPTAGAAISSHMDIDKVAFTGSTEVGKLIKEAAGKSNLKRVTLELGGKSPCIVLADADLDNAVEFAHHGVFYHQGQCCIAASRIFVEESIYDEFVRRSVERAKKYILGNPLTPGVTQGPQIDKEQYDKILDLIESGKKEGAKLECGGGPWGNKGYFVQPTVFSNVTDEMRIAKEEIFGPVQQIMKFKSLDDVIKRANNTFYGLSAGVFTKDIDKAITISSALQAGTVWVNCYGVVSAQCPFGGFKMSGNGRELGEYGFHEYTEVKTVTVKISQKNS
HPGD block: HPGD (human) dehydrogenase inhibition. P15428. actives 4.3% (n = 150,000). purified HPGD, NADH fluorescence kinetic, PGE2 substrate. Potency, µM, without a hit: at the top dose activity change, negative = inhibition, most hits filed as inhibitors. AID 894; active = well fitted inhibition curve with a large enough effect, not every such curve was filed as active; inconclusive = small, poorly fitted or top-dose-only effect, or another doubt; inactive = no such curve, though single readings can be large or run the other way; note: potency is the fitted concentration of half-maximal effect; % is set by controls: 0 for no effect and ±100 for the full control effect
Target sequence (P15428 whole entry, looked up): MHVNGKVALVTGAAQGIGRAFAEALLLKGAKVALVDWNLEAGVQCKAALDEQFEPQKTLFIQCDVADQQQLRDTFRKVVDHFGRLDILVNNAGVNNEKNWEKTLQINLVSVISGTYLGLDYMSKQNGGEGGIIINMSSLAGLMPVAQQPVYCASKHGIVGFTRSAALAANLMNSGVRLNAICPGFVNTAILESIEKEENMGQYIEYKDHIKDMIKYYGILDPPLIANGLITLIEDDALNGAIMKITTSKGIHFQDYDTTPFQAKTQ
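20 nM HPGD preincubated 15 min at room temperature with compound in 50 mM Tris-HCl pH 8, 0.01% Tween 20. Started with 1 mM NAD+ and 30 uM prostaglandin E2; NADH fluorescence (360/450 nm) read 5 times over 30-s intervals, last minus first.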
IMPase Li inh: membrane-permeable IMPase blocker, potentiated with lithium; CHO-M1 cells, IP1 TR-FRET (IP-One), carbachol + lithium; Potency, µM (top dose mostly 59.4 µM), for inactives: top-dose activity, negative = IMPase inhibition, actives largely listed as inhibitors; actives 0.35% (n = 210,000); AID 1457;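 note: IP1 builds up when IMPase is blocked and the TR-FRET signal falls; potency is the fitted concentration of half-maximal effect; plate controls were basal vehicle for no effect and high inhibitor control for full effect; nearly all actives have a fitted effect of over 50% in size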
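Readout is a homogeneous TR-FRET IP1 immunoassay (Ex 320, Em 665 and 620), where raised cytosolic IP1 lowers signal. Cells were CHO-M1 treated 30 min at 37C with test compounds plus a little lithium; AC50 values came from Hill-equation fitting.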
IMPase cell inh: IMPase inhibition in cells. 120,000 tested, under 10 active. inhibition (IP1 accumulation), % at 46.1 µM. P97697. CHO-M1 cells, IP1 accumulation, HTRF TR-FRET ratio. AID 901; active = well fitted curve in the direction sought with a large enough effect in the signal ratio, not every such curve was filed as active; inconclusive = small, poorly fitted or top-dose-only effect, or a change in a side signal; inactive = no such curve, though single readings can be large or run the other way; the % refers to the signal ratio;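 note: cells stimulated with carbachol in lithium chloride buffer; plate controls were DMSO basal wells for no effect and reference inhibitor wells for full effect; higher means more IMPase inhibition seen as more IP1 and lower FRET ratio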
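Elevated IP1 in lysates lowers TR-FRET signal (665/620 ratio and 620 channel reported). Cells were CHO-M1, given carbachol (50 uM as added) plus 50mM LiCl, pH 7.4, 30 min, 37C; compounds titrated up to 46 uM; AC50 by Hill equation.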
Active calls of the source: *; ? = inconclusive; nt = no result given; [ ] = another dose, or the depositor's remark. Unless noted, calls come from the whole dose curve; as a rule, active = well fitted curve in the direction sought with a large enough effect; inconclusive = small, poorly fitted or top-dose-only effect, or another doubt; inactive = no such curve, though single readings can be large; an effect the other way counts as inactive or inconclusive.

SMILES | HTT ATP protect | HTT aggregate | ALDH1A1 block | HPGD block | IMPase Li inh | IMPase cell inh
O=C1NC(=O)/C(=C\c2cn(Cc3ccccc3F)c3ccccc23)N1 | -16% | -14% | 14µM* | nt | 5% | nt
COc1ccc(C(=O)NC(=S)NNC(=O)CNC(=O)C2CCCCC2)cc1 | -26% | 8% | 22µM* | nt | 5% | nt
Cc1ccc(C(=O)[C@@H]2[C@@H]3[C@@H](C(=O)[C@@H]4OC[C@H]3O4)[C@@H]3C=Cc4ccccc4N23)cc1 | -3% | nt | nt | nt | nt | nt
CCC[C@H](N[C@@H](C)C(=O)N1[C@@H]2CCCC[C@H]2C[C@H]1C(=O)O)C(=O)OCC | nt | nt | 7% | -16% | 5% | nt
CC(C)COC(=O)NCC12C=CC(O1)C1C(=O)N(c3ccc(Cl)cc3)C(=O)C12 (stereo not drawn) | 0% | -14% | 0.56µM* | 18µM* | 25%[38.3 µM] | -1
CCNC(=O)c1ccc(C2SCC(=O)N2CCc2ccccc2)cc1 (stereo not drawn) | nt | 4% | -4% | 22µM* | 6% | nt
CCCn1c(=N)c(C(=O)NCc2cccnc2)cc2c(=O)n3cc(C)ccc3nc21 | nt | nt | nt | nt | nt | -2
O=C1CC(NCc2ccco2)C(=O)N1CCc1ccccc1 (stereo not drawn) | -5% | 1% | -14% | -17% | 3%[38.3 µM] | -1
CC(=O)Oc1c(C)cc(Cl)cc1C(=O)Nc1ccc([N+](=O)[O-])cc1Cl | -58%[10 µM] | 0.25µM* | 14% | -3% | 15% | nt
CCCC[C@@H]1C[C@H]1C(NC(=O)c1ccccc1)c1ccc(C(F)(F)F)cc1 (stereo partly drawn) | -44% | nt | 7% | -13% | 6% | nt
Clc1ccc(-c2nnc3n2CCCCC3)cc1 | ? | ? | -1% | 16µM* | -9%[38.3 µM] | -4
CCC1=NN2C(=N)/C(=C\c3cccn3-c3ccc(OC)cc3)C(=O)N=C2S1 | -38% | 10% | ? | nt | -2% | nt
CC(C)N(C(=O)COC(=O)c1cccc(C(=O)OCC(=O)N(C(C)C)C(C)C)n1)C(C)C | -18% | 11% | 0% | nt | -7% | nt
Cc1ccc(CSCCNS(=O)(=O)c2ccc(C)cc2)cc1 | 32%[10 µM] | 16% | 10µM* | -8% | 13% | nt
Cn1cnnc1SCC(=O)NCCC(c1ccccc1)c1ccccc1 | 12% | -11% | -2% | -2% | 15%[38.3 µM] | -5
O=C(CSc1nnc(Cc2cccs2)n1Cc1ccco1)Nc1ccc(Cl)cc1Cl | -2%[0.074 µM] | ? | ? | -20% | 9%[38.3 µM] | 16
C=CC[C@@H]1C=C[C@@H](O/N=C(/C)CCC(=O)OC[C@@H]2O[C@H](C#Cc3ccccc3)C=C[C@@H]2Oc2ccc(C)cc2)[C@@H](CO)O1 | 2%[10 µM] | nt | 10%[13.5 µM] | nt | nt | nt
COc1ccc(-n2ncc(Cl)c(Cl)c2=O)cc1 | nt | 4µM* | 10µM* | nt | -8% | nt
CC(C)(C)c1ccc(-c2nc3cc(NC(=O)c4cccc(Br)c4)ccc3o2)cc1 | nt | nt | nt | nt | nt | -7
O=C(CNC(=S)N(Cc1ccccc1F)C1CCCCC1)NCCCN1CCOCC1 | -42% | 5% | ? | nt | -6% | nt
O=C(Cn1c(=O)c2ccccc2n(CC(=O)Nc2ccc(Cl)cc2)c1=O)NCCc1ccccc1 | nt | nt | nt | nt | nt | -10
CCOc1cc(-c2nc(-c3ccccc3)c(-c3cc([N+](=O)[O-])ccc3C)[nH]2)ccc1O | -87% | ? | 6.3µM* | -2% | 10%[38.3 µM] | 26
CCOc1ccc(N=Nc2c(N)[nH][nH]c2=O)cc1 | nt | -1% | 19µM* | -13% | 40% | nt
CC(=O)Nc1cccc(C(=O)/C=C/c2ccc(C)cc2)c1 | 5%[10 µM] | 7% | -2% | -6% | 10% | 8
COC(=O)NC(/C(C(=O)OC)=C(\C)NCc1ccccc1)c1cccs1 (stereo not drawn) | -3%[10 µM] | nt | 0%[13.5 µM] | nt | nt | nt
SMILES | HTT ATP protect | HTT aggregate | ALDH1A1 block | HPGD block | IMPase Li inh | IMPase cell inh
Cc1ccc(-c2nc(NC(=O)CSc3nnnn3-c3ccccc3)ns2)cc1 | -28% | -11% | ? | ? | 10µM* | ?
N#Cc1c(-c2cccnc2)c2c([nH]c1=S)CCCC2 | -1% | 3% | ? | nt | nt | -5
CCCCCCCC1=Cc2ccccc2C(CC(C)=O)N1C(=O)OC (stereo not drawn) | ? | nt | 0%[13.5 µM] | -8% | -11% | nt
CCN(CC)S(=O)(=O)c1cc(C(=O)Nc2ccncc2)ccc1Cl | 13% | -4% | ? | -11% | 6%[38.3 µM] | 4
N#Cc1ccc(NC(=O)CNc2cc(S(=O)(=O)N3CCOCC3)ccc2NCC2CCCO2)cc1 (stereo not drawn) | -24% | 9% | 18µM* | nt | 4% | nt
Cc1nn2c(COc3ccc(NC(=O)c4ccccc4Cl)cc3)nnc2c2ccccc12 | nt | -8% | 5% | 14µM* | 9% | nt
C=C(C)COc1ccc(-c2[nH]ncc2Oc2ccccc2OC)c(O)c1 | -20% | -8% | -7% | -14% | 5%[38.3 µM] | -5
COc1ccc(-c2nc3ccccc3n3c(-c4ccc(OC)cc4)c4c(=O)n(C)c(=O)n(C)c4c23)cc1 | nt | nt | nt | nt | nt | 2
Cc1ccccc1C(=O)NC(=S)Nc1ccccc1C(F)(F)F | -17% | -1% | 13µM* | -7% | 6%[38.3 µM] | -1
CCOC(=O)C1CCCN(S(=O)(=O)c2ccc(Br)c(OC)c2)C1 (stereo not drawn) | 9% | -4% | 11µM* | -7% | 44%[38.3 µM] | 6
COCCCNC(=O)c1ccccc1SC | -24% | -10% | 2% | 32µM* | 10%[38.3 µM] | 9
COc1c(O)ccc(/C=C(\C#N)c2nc3ccccc3[nH]2)c1[N+](=O)[O-] | -26%[10 µM] | 18% | -1% | 28µM* | -3% | nt
CCN(CC)c1ccc(NC(=O)CSc2nnc3nc(C)cc(C)n23)cc1 | 2% | -11% | ? | 16µM* | 31%[38.3 µM] | 15
CC1Cc2ccccc2N1C(=O)CSc1nnnn1C(C)C (stereo not drawn) | -47% | 4% | 28µM* | -6% | -11%[38.3 µM] | -2
Cc1ccc2nc(-c3ccc(NC(=O)COC(=O)c4ccc(=O)[nH]c4)cc3)sc2c1 | -28%[0.074 µM] | 2% | 3.5µM* | ? | -6% | nt
CN1CCN(/N=C/c2ccc(-c3ccccc3)cc2)CC1 | -31% | -7% | -4% | nt | 23% | nt
CN(C)c1ccnc2sc(C(=O)c3ccc(Br)cc3)c(N)c12 | -40% | 6% | ? | nt | -5% | nt
CN(C)c1ccc(CN(C(=O)COc2ccc(Br)cc2)C2CCS(=O)(=O)C2)cc1 (stereo not drawn) | -19% | -1% | 28µM* | -6% | -8%[38.3 µM] | -14
CCOC(=O)N1CCC(=NNc2ncc(C(F)(F)F)cc2Cl)CC1 | -35% | -3% | ? | nt | 11% | nt
O=S(=O)(NC(=S)NC1CCCCC1)c1ccc(Br)cc1 | nt | 11% | 25µM* | nt | 1% | nt
COC(=O)c1ccc(C(=O)OC)c(NC(=O)COC(=O)c2ccccc2OC)c1 | -47%[10 µM] | ? | ? | ? | 11µM* | nt

High-throughput results deposited in PubChem by National Center for Advancing Translational Sciences (NCATS).
